# Active and inactive are the calls of the source. A call without a number means that no potency is given here. Calls come from the whole dose curve; as a rule, active = well fitted inhibition curve with a large enough effect; inconclusive = small, poorly fitted or top-dose-only effect; inactive = flat fitted curve, though single readings scatter.
# Molecular target: Luciferin 4-monooxygenase (Photinus pyralis) (UniProt P08659)
# Assay: Primary firefly luciferase (FLuc) qHTS assay for identification of artifact compounds. (AID 1845220); note: nearly all actives have a fitted effect of over 60% in size
# Conditions: purified firefly luciferase, luminescence, 5 min; series mostly up to 54.1 µM
# Summary of the method: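 Titrated compounds were incubated 15 min at RT, protected from light, with luciferin and ATP at 10 uM; reaction started with 10 nM FLuc, luminescence imaged at 5 min, and concentration-response fitted by Hill equation.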
# Potency is the fitted concentration of half-maximal effect.
row,SMILES,Potency
1,CS(=O)(=O)c1ccc(C(=O)Nc2ccc(Cl)c(-c3ccccn3)c2)c(Cl)c1,inactive
2,Cc1cc(Nc2nc(N[C@@H](C)c3ncc(F)cn3)ncc2Cl)n[nH]1,inactive
3,O=C(NOC[C@H](O)CO)c1ccc(F)c(F)c1Nc1ccc(I)cc1F,inactive
4,Cc1ccnc(NS(=O)(=O)c2ccc(NC(=O)Nc3ccc(S(=O)(=O)Nc4nccc(C)n4)cc3)cc2)n1,inactive
5,O=c1[nH]c(-c2ccc(C(F)(F)F)cc2)nc2c1CSCC2,inactive
6,CNC(=O)c1ccccc1Sc1ccc2c(/C=C/c3ccccn3)n[nH]c2c1,1900 nM (active)
7,C[C@@H]1CN(Cc2ccc(F)cc2)[C@@H](C)CN1C(=O)c1cc2c(C(=O)C(=O)N(C)C)cn(C)c2cc1Cl,inactive
8,CC1(C)Cc2c(-c3ccccc3)c(-c3ccc(Cl)cc3)c(CC(=O)O)n2C1,inactive
9,CC(C)(N)C(=O)N[C@H](COCc1ccccc1)C(=O)N1CCC2(CC1)CN(S(C)(=O)=O)c1ccccc12,inactive
10,Clc1ccc(Nc2nnc(Cc3ccncc3)c3ccccc23)cc1,inactive
11,COc1cc(Oc2ccnc3cc(OC)c(OC)cc23)ccc1NC(=O)NC(C)c1nccs1 (stereo not given),inactive
12,CCOc1ccn(-c2ccc(F)cc2)c(=O)c1C(=O)Nc1ccc(Oc2ccnc(N)c2Cl)c(F)c1,inactive
13,COc1c(Cl)cc2c([nH]c3cnccc32)c1NC(=O)c1cccnc1C,inactive
14,CCCS(=O)(=O)Nc1ccc(F)c(C(=O)c2c[nH]c3ncc(Cl)cc23)c1F,inactive
15,C[C@H](NC(=O)Cc1cc(F)cc(F)c1)C(=O)N[C@@H]1C(=O)N(C)c2ccccc2-c2ccccc21,inactive

# Reference: PubChem BioAssay (NCATS)
